Assay results from PubChem BioAssay AID1159580 (chemical genetic matrix, 2015).
Where “and” joins values, the source holds several entries; their conditions need not be identical. Equal values may be shown once. About 2,000 (36%) of roughly 5,500 compounds were called active. Not shown: some 18% with an inconclusive outcome. Cut-off read from the data, not from the text of the source: active = normalized growth mostly below about 0.91 (no sharp cut-off); inconclusive = no clear call, values can overlap the other calls; inactive = mostly above about 0.92. The list shows a part of the results.

Assay: chemical genetic growth profiling, strain panel (AID 1159580);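 note: tested at 20 µM; growth read once vehicle control cultures reached saturation at 30 °C; 1 = growth at the plate median or of vehicle wells; lower values mean less growth of the strain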
Conditions: S. cerevisiae deletion strains, growth OD

Measured: normalized growth

CC[C@H](CCC(C)[C@H]1CCC2C3CCC4C[C@@H](O)CC[C@]4(C)C3CC[C@@]21C)C(C)C (stereo partly drawn)
inactive: locus YAL013W, strain DEP1, stronger effect = lower value 1.01 | locus YAL021C, strain ccr4, stronger effect = lower value 0.968 | locus YAL026C, strain drs2, stronger effect = lower value 0.955 | locus YAL030W, strain snc1, stronger effect = lower value 0.985 | locus YBL061C, strain skt5, stronger effect = lower value 0.988 | locus YBR009C, strain hhf1, stronger effect = lower value 0.983 | locus YBR021W, strain FUR4, stronger effect = lower value 0.993 | locus YBR023C, strain chs3, stronger effect = lower value 0.988 | locus YBR171W, strain sec66, stronger effect = lower value 0.976 | locus YBR229C, strain ROT2, stronger effect = lower value 0.999 | locus YBR231C, strain swc5, stronger effect = lower value 1.01 | locus YBR279W, strain paf1, stronger effect = lower value 0.983 | locus YCL011C, strain gbp2, stronger effect = lower value 0.986 | locus YCL016C, strain dcc1, stronger effect = lower value 0.992 | locus YCL029C, strain bik1, stronger effect = lower value 1.03 | locus YCL061C, strain MRC1, stronger effect = lower value 0.99 | locus YCL069W, strain vba3, stronger effect = lower value 0.971 | locus YCR088W, strain abp1, stronger effect = lower value 0.988 | locus YDL005C, strain med2, stronger effect = lower value 0.975 | locus YDL035C, strain GPR1, stronger effect = lower value 1.01 | locus YDL040C, strain nat1, stronger effect = lower value 0.991 | locus YDL074C, strain BRE1, stronger effect = lower value 1 | locus YDL101C, strain DUN1, stronger effect = lower value 1.01 | locus YDL185W, strain tfp1, stronger effect = lower value 1.02 | locus YDL192W, strain arf1, stronger effect = lower value 1.02 | locus YDR001C, strain nth1, stronger effect = lower value 0.984 | locus YDR069C, strain doa4, stronger effect = lower value 0.977 | locus YDR101C, strain arx1, stronger effect = lower value 1.01 | locus YDR137W, strain rgp1, stronger effect = lower value 0.973 | locus YDR159W, strain sac3, stronger effect = lower value 0.975 | locus YDR162C, strain NBP2, stronger effect = lower value 1.02 | locus YDR195W, strain ref2 0.946 | locus YDR297W, strain sur2, stronger effect = lower value 0.993 | locus YDR318W, strain mcm21, stronger effect = lower value 1.01 | locus YDR334W, strain swr1, stronger effect = lower value 0.972 | locus YDR335W, strain msn5, stronger effect = lower value 0.984 | locus YDR388W, stronger effect = lower value 1.01 | locus YDR392W, strain spt3, stronger effect = lower value 0.932 | locus YDR502C, strain sam2, stronger effect = lower value 1.01 | locus YEL003W, strain gim4, stronger effect = lower value 0.991 | locus YEL037C, strain rad23, stronger effect = lower value 0.948 | locus YEL061C, strain CIN8 (second series), stronger effect = lower value 0.975 | locus YEL061C, strain CIN8, stronger effect = lower value 1.01 | locus YER015W, strain faa2, stronger effect = lower value 0.995 | locus YER016W, strain bim1, stronger effect = lower value 0.992 | locus YER110C, stronger effect = lower value 1.01 | locus YER111C, strain swi4, stronger effect = lower value 0.992 | locus YER155C, strain BEM2 (second series), stronger effect = lower value 0.987 | locus YER155C, strain BEM2, stronger effect = lower value 1.01 | locus YER167W, strain BCK2, stronger effect = lower value 1 | locus YFR010W, strain ubp6, stronger effect = lower value 0.964 | locus YGL078C, strain dbp3, stronger effect = lower value 1.02 | locus YGL086W, strain mad1, stronger effect = lower value 0.997 | locus YGL167C, strain pmr1, stronger effect = lower value 0.999 | locus YGL173C, strain kem1, stronger effect = lower value 0.999 | locus YGL227W, strain vid30, stronger effect = lower value 0.992 | locus YGL240W, strain doc1, stronger effect = lower value 0.988 | locus YGL248W, strain PDE1, stronger effect = lower value 1.01 | locus YGL253W, strain hxk2, stronger effect = lower value 0.997 | locus YGR135W, strain pre9, stronger effect = lower value 1.01 | locus YGR252W, strain gcn5, stronger effect = lower value 0.998 | locus YHR013C, strain ard1, stronger effect = lower value 0.968 | locus YHR027C, strain rpn1, stronger effect = lower value 0.982 | locus YHR030C, strain SLT2, stronger effect = lower value 1.01 and 1.06 | locus YHR079C, strain IRE1 (second series), stronger effect = lower value 1.01 | locus YHR079C, strain IRE1, stronger effect = lower value 1.03 | locus YHR094C, strain hxt1, stronger effect = lower value 1.01 | locus YHR129C, strain ARP1, stronger effect = lower value 1.01 | locus YHR142W, strain chs7, stronger effect = lower value 1.01 | locus YHR200W, strain rpn10, stronger effect = lower value 1.01 | locus YIL066C, strain RNR3, stronger effect = lower value 1.01 | locus YIL073C, strain SPO22, stronger effect = lower value 1.03 | locus YIL125W, strain kgd1, stronger effect = lower value 1.01 | locus YIR030C, strain dcg1, stronger effect = lower value 1 | locus YJL092W, strain hpr5, stronger effect = lower value 0.982 | locus YJL095W, strain BCK1 (second series), stronger effect = lower value 1 | locus YJL095W, strain BCK1, stronger effect = lower value 0.997 and 0.966 | locus YJL115W, strain asf1, stronger effect = lower value 0.982 | locus YJL129C, strain trk1, stronger effect = lower value 0.985 | locus YJL134W, strain LCB3, stronger effect = lower value 1 | locus YJL154C, strain vps35, stronger effect = lower value 0.978 | locus YJL164C, strain tpk1, stronger effect = lower value 0.997 | locus YJL166W, strain qcr8, stronger effect = lower value 1.06 | locus YJL168C, strain set2, stronger effect = lower value 1 | locus YJL187C, strain SWE1 (second series), stronger effect = lower value 1 | locus YJL187C, strain SWE1, stronger effect = lower value 0.981 | locus YJR043C, strain POL32, stronger effect = lower value 1.03 | locus YJR066W, strain TOR1, stronger effect = lower value 0.991
